Hits are enriched below; roughly 9.3% of the tested compounds scored in any of these assays.
Sm TGR block: inhibitors of Schistosoma mansoni thioredoxin glutathione reductase; 3% of 360,000 active; purified TGR, DTNB reduction, TNB absorbance 405 nm; Potency, µM (titrated, usually from 114 µM), inactives show top-dose activity change, negative = inhibition, actives largely listed as inhibitors; Q962Y6; further: potency means the concentration at half of the fitted maximal effect; nearly all actives have a fitted effect of over 60% in size
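First, TGR (20 nM dispensed) and NADPH were mixed with compound. Second, a 15 min room-temperature incubation followed. Third, further NADPH and then DTNB were added to start the reaction. Finally, TNB absorbance was monitored kinetically.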
VACV mCherry inh: inhibitors of vaccinia virus infection (mCherry reporter signal); Vaccinia virus mCherry reporter infection, fluorescence; Potency, µM (series often up to 36.5 µM), for the others: top-dose activity change, negative = inhibition, actives largely listed as inhibitors; 0.63% of 310,000 active; AID 720579; calls by dose curve; tested in A549 cells; further: potency means the concentration at half of the fitted maximal effect; nearly all actives have a fitted effect of over 35% in size
FMDV inh: antivirals against foot and mouth disease virus | FMDV antiviral cell-based qHTS | Potency, µM (highest dose often 57.9 µM), for the others: at the highest dose activity change, negative = inhibition, usual class: inhibitors | 1.2% of 410,000 active | AID 1159524; calls by dose curve; tested in HEK293T cells; further: read-out not given here; potency means the concentration at half of the fitted maximal effect; nearly all actives have a fitted effect of over 45% in size
VACV Venus inh: inhibitors of vaccinia virus (Venus reporter); Vaccinia virus Venus reporter expression, fluorescence; Potency, µM (highest dose often 36.5 µM), for the others: at the top dose activity change, negative = inhibition, hits mostly inhibitors; AID 720580; 0.46% of 330,000 active; calls by dose curve; tested in A549 cells; further: potency means the concentration at half of the fitted maximal effect; nearly all actives have a fitted effect of over 30% in size
HCMV antiviral: inhibitors of human cytomegalovirus | HFF cells, HCMV-luciferase reporter, 72 h; stronger effect = lower value | activity change, negative = inhibition, % at 57.5 µM | 4.5% of 410,000 active | AID 1259415; in the data active means activity change below about -60%; inconclusive means no clear call, values can overlap the other calls; inactive means above about -39%
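Two-dose cell screen: HFF monolayers treated with compounds and infected with luciferase-expressing HCMV at 1 PFU/cell, 72 h at 37C, then lysed for luciferase measurement.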
HCV inhibitor: HCV inhibition; Huh7.5.1 HCVcc-Cre infection, luciferase reporter, 44 h; Potency, µM (highest dose often 41.8 µM), for the others: at the top dose activity change, negative = inhibition, most hits filed as inhibitors; 3.4% of 340,000 active; AID 651820; further: potency means the concentration at half of the fitted maximal effect
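Seed cells (1,000/well) for 4 h; treat with compound and infect with HCVcc-Cre, moi about 0.5. Incubate 44 h, then detect luciferase activity.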
* hit, by the source's call; [ ] = dose if it differs, or a comment. Unless noted, the call rests on the fitted dose curve; in most records, active means well fitted curve in the direction sought with a large enough effect; inconclusive means small, poorly fitted or top-dose-only effect, or another doubt; inactive means no such curve, though single readings can be large; an effect the other way counts as inactive or inconclusive. On the % scale 0 is the no-effect control and ±100 the full control effect.

How did O=c1c(C(c2c(O)nc3n(c2=O)CCS3)c2cccc3ccccc23)c(O)nc2n1CCS2 do in these assays?
Sm TGR block: inconclusive; VACV mCherry inh: -13%; FMDV inh: -29%; VACV Venus inh: -11%; HCMV antiviral: -3; HCV inhibitor: 4%

What do the screens show for `COc1ccc(NC(=O)c2ccncc2)cc1S(=O)(=O)N1CCCCC1`?
VACV mCherry inh: -17%; FMDV inh: 3%; VACV Venus inh: -12%; HCMV antiviral: -16

Results for COc1ccc(S(=O)(=O)NCc2ccc3c(c2)CCN3C(=O)c2ccccc2)cc1OC ?
Sm TGR block: 1%; VACV mCherry inh: -23%; FMDV inh: -13%; VACV Venus inh: -16%; HCMV antiviral: -19

Results for C=C1C2CC[C@@]3(C)C(c4ccoc4)OC(=O)C[C@@]13OC1CC(OC(C)=O)C(C)(C)C(CC(=O)OC)[C@@]12C (stereo partly specified) ?
VACV mCherry inh: -12%; FMDV inh: inconclusive; VACV Venus inh: -12%

Results for CC(Oc1cc2oc(=O)c3c(c2cc1Cl)CCC3)C(=O)NCCN1CCOCC1 (stereo unspecified) ?
Sm TGR block: -11%; FMDV inh: -13%; HCMV antiviral: -20; HCV inhibitor: -3%

How did N#CC(=C1C=CC(=NO)C(Cl)=C1)c1ccc(Cl)cc1 do in these assays?
VACV mCherry inh: -7%; FMDV inh: -15%; VACV Venus inh: -9%; HCMV antiviral: -74*; HCV inhibitor: 6%

How did COC(=O)CCCC1=CC2=CC(=O)C(C)(OC(=O)c3cccs3)C(=O)C2=CN1CCc1c[nH]c2ccccc12 (stereo unspecified) do in these assays?
Sm TGR block: inconclusive; VACV mCherry inh: -6%; FMDV inh: -8%; VACV Venus inh: 0%; HCMV antiviral: 42; HCV inhibitor: 7%

How did CCCN1C2=NS(=O)(=O)CCN2c2ccccc21 do in these assays?
Sm TGR block: 1%; FMDV inh: -9%; VACV Venus inh: -7%; HCMV antiviral: -101*; HCV inhibitor: 20%

What do the screens show for `CCCN(CCC)c1nc(-c2ccccc2F)nc2ccccc12`?
Sm TGR block: 0%; VACV mCherry inh: -13%; FMDV inh: inconclusive; VACV Venus inh: -3%; HCMV antiviral: -2

What do the screens show for `C#CCOCCOCCOCCNc1nc(N2CCN(C(=O)Cn3cc(CCCCN)nn3)CC2)nc(N2CCN(C(=O)[C@H](CCCCN)n3cc(CCCC)nn3)CC2)n1`?
Sm TGR block: 0%; VACV mCherry inh: inactive; FMDV inh: -12%; VACV Venus inh: -9%; HCMV antiviral: -23; HCV inhibitor: 1%

Results for CN1CCN(C(=O)c2cc(COc3c(F)cccc3F)on2)CC1c1ccccc1 (stereo unspecified) ?
Sm TGR block: 4µM*; VACV mCherry inh: -19%; FMDV inh: 8%; VACV Venus inh: -13%; HCMV antiviral: 24; HCV inhibitor: -22%

What do the screens show for `O=c1c(S(=O)(=O)c2cccc(Cl)c2)cn(Cc2ccccc2)c2cc(N3CCCCC3)c(F)cc12`?
Sm TGR block: -2%; VACV mCherry inh: -2%; FMDV inh: 10%; VACV Venus inh: -21%; HCMV antiviral: -65*

Results for O=C(CSc1nc2c(cnn2-c2ccccc2)c(=O)[nH]1)NCC1CCCO1 (stereo unspecified) ?
VACV mCherry inh: inactive; FMDV inh: -10%; VACV Venus inh: -1%; HCMV antiviral: 30; HCV inhibitor: -6%

What do the screens show for `O=[N+]([O-])c1ccc(-c2ccc(/C=N/Nc3nc(NCc4ccccc4)nc(N4CCOCC4)n3)o2)cc1`?
Sm TGR block: 2%[57.1 µM]; VACV mCherry inh: -3%; FMDV inh: -13%; VACV Venus inh: -23%; HCMV antiviral: -88*; HCV inhibitor: inconclusive

What do the screens show for `COCCNC(=O)c1cccc(OC2CCN(Cc3cccc(C(C)=O)c3)CC2)c1`?
Sm TGR block: -16%; FMDV inh: inconclusive; HCMV antiviral: -22; HCV inhibitor: -26%

How did CSc1ccc(C2NC(=O)c3ccccc3N2)cc1 (stereo unspecified) do in these assays?
VACV mCherry inh: -29%; FMDV inh: 46%; VACV Venus inh: -17%; HCMV antiviral: 51; HCV inhibitor: -17%

Results for Cc1ccc(S(=O)(=O)N2CCCCC2)cc1NC(=S)NC(=O)c1ccco1 ?
Sm TGR block: inconclusive; FMDV inh: -19%; HCMV antiviral: -22; HCV inhibitor: inconclusive

Results for O=C1CN(C(=O)N[C@@H](Cc2ccccc2)C(=O)N[C@@H](C(=O)O)c2ccccc2)c2ccccc2N1 ?
Sm TGR block: 3%; FMDV inh: -16%; HCMV antiviral: 0; HCV inhibitor: 11%

What do the screens show for `CCN(CC)c1ccc(C(=O)OCc2cc(=O)oc3cc(O)ccc23)cc1`?
Sm TGR block: 4%; VACV mCherry inh: inconclusive; FMDV inh: inconclusive; VACV Venus inh: -15%; HCMV antiviral: -104*; HCV inhibitor: 22µM*

How did COC(=O)c1cc2sccc2n1Cc1nc(-c2ccc(C)cc2)oc1C do in these assays?
Sm TGR block: -11%; VACV mCherry inh: -11%; FMDV inh: -13%; VACV Venus inh: 1%; HCMV antiviral: -16

How did O=S(=O)(Nc1ccc2c(c1)OCCO2)c1cccc2nsnc12 do in these assays?
Sm TGR block: 0%; VACV mCherry inh: inactive; FMDV inh: inconclusive; VACV Venus inh: 0%; HCMV antiviral: -68*; HCV inhibitor: 26%

Results for COc1cc2c(cc1OC)CN(C(=O)CSc1nc3[nH]ncc3c(=O)n1-c1ccccc1)CC2 ?
Sm TGR block: 3%; VACV mCherry inh: -1%; FMDV inh: -20%; VACV Venus inh: -21%; HCV inhibitor: 11µM*

Results for NC(CSC(c1ccccc1)(c1ccccc1)c1ccccc1)C(=O)O (stereo unspecified) ?
VACV mCherry inh: inconclusive; FMDV inh: -10%; VACV Venus inh: -25%; HCMV antiviral: 31; HCV inhibitor: -23%

How did Cc1cc(CNC[C@H]2O[C@@H](n3cnc4c(N)ncnc43)[C@H](O)[C@@H]2O)no1 do in these assays?
VACV mCherry inh: -3%; FMDV inh: -23%; VACV Venus inh: -9%; HCMV antiviral: -1

How did CCCC(=O)N1CCN(c2ccc(NC(=O)c3ccc([N+](=O)[O-])o3)cc2)CC1 do in these assays?
Sm TGR block: inconclusive; VACV mCherry inh: 10µM*; FMDV inh: -20%; VACV Venus inh: 10µM*; HCMV antiviral: -96*; HCV inhibitor: inconclusive

What do the screens show for `CS(=O)(=O)N1N=C(c2ccco2)CC1c1ccccc1Cl` (stereo unspecified)?
Sm TGR block: 40µM*; VACV mCherry inh: inactive; FMDV inh: 7%; VACV Venus inh: 13%; HCMV antiviral: 0; HCV inhibitor: 5%

How did C[C@@H]1COc2cccc(N(C)CCO)c2S(=O)(=O)N1 do in these assays?
VACV mCherry inh: 3%; FMDV inh: -13%; VACV Venus inh: -7%; HCMV antiviral: -12

Results for O=C(NC1CCCN(CCc2ccccc2)C1)c1c[nH]c2ccccc12 (stereo unspecified) ?
Sm TGR block: -1%; FMDV inh: -16%; HCMV antiviral: 53; HCV inhibitor: -5%

Source: PubChem BioAssay (National Center for Advancing Translational Sciences (NCATS))
